{"source": "ChEMBL document CHEMBL3988442", "about": "“University of Dundee, Small-Polar-MMV Screening Library” (2021)", "note": "Among all 48,000 compounds or so, about 13,000 (27%) showed an effect of 50% or more. This is one part of the list."}
{"system": "Wolbachia pipientis", "assay": "Anti-Wolbachia Cell-Based Screen", "assay_type": "functional", "parameters": "scale not given: in the data most compounds retested in dose-response had high values", "conditions": "5 µM", "units": {"Percent Effect": "%"}}
{"molecule": "Cl.c1cnc(N2CCCC(NCc3ccc(-n4ccnc4)cc3)C2)nc1", "note": "(stereo not given)", "Percent Effect": 24.04}
{"molecule": "Cc1c(CS(C)(=O)=O)cccc1NCC1CCCCC1", "Percent Effect": 1.975}
{"molecule": "CCC(CC)C(=O)N1CCN(Cc2cc(-c3ccncc3)nn2C)CC1", "Percent Effect": 102.3}
{"molecule": "CCn1nccc1CNc1[nH]cnc2nncc1-2", "Percent Effect": 87.91}
{"molecule": "O=C(Cc1cccnc1)N1CCC2(CC1)CCN(C1CCOCC1)C2.O=C(O)C(F)(F)F.O=C(O)C(F)(F)F", "Percent Effect": -0.7381}
{"molecule": "CN(C)c1ccc(CCCNC(=O)NCC(O)c2cccs2)cc1", "note": "(stereo not given)", "Percent Effect": 15.76}
{"molecule": "Cc1cc(CC(=O)NCC(O)COc2ccc(F)c(F)c2)n[nH]1", "note": "(stereo not given)", "Percent Effect": -4.204}
{"molecule": "CCN1CC2(CCN(CC3CCCO3)CC2)OC1=O", "note": "(stereo not given)", "Percent Effect": -23.86}
{"molecule": "CN1CCN(C(=O)[C@@H]2C[C@@H]3CCN(c4cccc(F)c4)C[C@H]3O2)CC1", "Percent Effect": 96.73}
{"molecule": "COCc1nc(-c2ccc(S(=O)(=O)N3CCCC3)cc2)cs1", "Percent Effect": -8.912}
{"molecule": "CS(=O)(=O)CCCNC1(c2cccc(F)c2)CC1", "Percent Effect": 13.79}
{"molecule": "CC(C)NC(=O)[C@@]12CCO[C@@H]1CCN(Cc1ccco1)C2.O=C(O)C(F)(F)F", "Percent Effect": 113.3}
{"molecule": "O=C(c1ccc[nH]1)N1CCc2ccc(S(=O)(=O)N3CCOCC3)cc2C1", "Percent Effect": 99.23}
{"molecule": "CN(C)CCNc1cc(-c2ncccn2)c2cc[nH]c2n1", "Percent Effect": -0.2256}
{"molecule": "O=S(=O)(C1CC1)N1CCOC2(CCCN(c3cccc(F)c3)C2)C1", "note": "(stereo not given)", "Percent Effect": 7.053}
{"molecule": "CCN(CC)c1ccc(CNC(=O)c2ccccn2)cn1", "Percent Effect": 19.52}
{"molecule": "C[C@@H]1CN(c2cc(N3CCC(O)CC3)ncn2)C[C@@]1(O)C1CC1", "Percent Effect": -16.8}
{"molecule": "Cc1cc2ccncc2n1CC1(O)CCN(C(=O)c2cccnc2)CC1", "Percent Effect": 107.2}
{"molecule": "COc1cc(Cl)c(C)cc1NC(=O)CNc1ccn(CC(N)=O)n1", "Percent Effect": -71.24}
{"molecule": "CCc1nccn1C1CCCN(C(=O)c2ccc3c(c2)OCO3)C1", "note": "(stereo not given)", "Percent Effect": 0.5679}
{"molecule": "COc1ccc(F)cc1S(=O)(=O)N1CCC(Oc2ccc(Cl)cn2)CC1", "Percent Effect": -6.405}
{"molecule": "NC(=O)COc1cccc(C(=O)N2CCCC(n3ccnc3)C2)c1", "note": "(stereo not given)", "Percent Effect": 2.122}
{"molecule": "COc1ccc(NC(=O)c2ccc[nH]2)c(N2CCN(C(C)=O)CC2)n1", "Percent Effect": 6.635}
{"molecule": "Cc1cnn(-c2ccc(C(=O)N3CCN(C)CC3C)cc2)c1", "note": "(stereo not given)", "Percent Effect": -5.131}
{"molecule": "CCCN(CC)Cn1ncc2cn(-c3ccccc3)nc2c1=O", "Percent Effect": 21.01}
{"molecule": "COCCNC(=O)c1sc(Nc2ccc(Cl)cn2)nc1C", "Percent Effect": 19.38}
{"molecule": "CCCc1cc(C(=O)NC(c2ccccc2)c2n[nH]c(C)n2)[nH]n1", "note": "(stereo not given)", "Percent Effect": 3.333}
{"molecule": "CC1CN(C)CCN1C(=O)c1cccn1Cc1cccnc1", "note": "(stereo not given)", "Percent Effect": 1.342}
{"molecule": "CN(Cc1nc2ccccc2c(=O)[nH]1)C1CC(=O)N(C2CC2)C1=O", "note": "(stereo not given)", "Percent Effect": -0.4558}
{"molecule": "CC(C)n1c2ccccc2c2c1cc(C(=O)NCCO)n2C(=O)N(C)C", "Percent Effect": 98.19}
{"molecule": "Cc1noc(C2CCC3(CCN(C(=O)c4ccn(C)n4)CC3)O2)n1", "note": "(stereo not given)", "Percent Effect": 89.59}
{"molecule": "CCNc1ncc(C2CC(=O)Nc3c2cnn3Cc2ccncc2)cn1", "note": "(stereo not given)", "Percent Effect": 0.3044}
{"molecule": "Cc1cc(C[C@@H]2COC[C@H]2NCc2ccc(Br)s2)on1.O=C(O)CC(O)(CC(=O)O)C(=O)O", "Percent Effect": -4.105}
{"molecule": "Cc1ccc2c(c1)SCC(=O)N2Cc1noc(C2CC2)n1", "Percent Effect": 92.98}
{"molecule": "O=C(C1=CC2(CCNCC2)c2ccccc21)N1CCCC1", "Percent Effect": -0.6834}
{"molecule": "CC(=O)NCCCSCCOc1cccc(C#N)c1", "Percent Effect": -7.407}
{"molecule": "O=C(c1cnccn1)N1CCc2ncnc(C3CCOC3)c2CC1", "note": "(stereo not given)", "Percent Effect": -0.4646}
{"molecule": "CCC(O)CN1CCN(C(=O)c2cccn2Cc2cccs2)CC1", "note": "(stereo not given)", "Percent Effect": -10.05}
{"molecule": "CC(C)n1c(=O)c2ccccc2n(CCCN(C)C)c1=O.Cl", "Percent Effect": 74.16}
{"molecule": "CCCN(CC)c1ccc(C(=O)N2CCCC2c2cnn(C)c2)cn1", "note": "(stereo not given)", "Percent Effect": 104.2}
{"molecule": "CCc1cnc(N)nc1NCc1ccc(OC)cc1OC", "Percent Effect": -6.529}
{"molecule": "Cc1cccnc1N1CCN(C(=O)C(C)n2ccnc2C(C)C)CC1", "note": "(stereo not given)", "Percent Effect": -23.9}
{"molecule": "Nc1nc(CN2CCOC(Cn3cncn3)C2)nc2ccccc12", "note": "(stereo not given)", "Percent Effect": -0.7232}
{"molecule": "O=C(O)C(F)(F)F.O=C1NC(c2ccccc2)=N[C@@]12CC[C@@H]1CN(Cc3ccccc3)C[C@@H]12", "Percent Effect": 4.255}
{"molecule": "CSc1ccc(NCC(=O)Nc2c(C)nn(C)c2C)cc1F", "Percent Effect": -13.07}
{"molecule": "OC1(Cn2ccc3ccncc32)CCN(Cc2ccccn2)CC1", "Percent Effect": -11.69}
{"molecule": "CN(C)CCn1c(=O)oc2ccc(NC(=O)c3cc(Cl)c[nH]3)cc21", "Percent Effect": -2.174}
{"molecule": "CC(=O)c1c[nH]c(C(=O)N2CCN(C(C(N)=O)c3ccccc3)CC2)c1", "note": "(stereo not given)", "Percent Effect": -4.109}
{"molecule": "Cc1nc(CN(C)c2nc3c(cnn3C(C)(C)C)c(=O)[nH]2)cs1", "Percent Effect": 2.09}
{"molecule": "O=C(NCc1ccc(F)cc1)NCC(O)(c1ccco1)C1CC1", "note": "(stereo not given)", "Percent Effect": -0.2956}
{"molecule": "CCc1[nH]ncc1C(=O)N1CCN(c2nccc(OC)n2)CC1", "Percent Effect": -7.097}
{"molecule": "COC1CCN(C(=O)CC2CCCC2)CC(=O)N(C)c2ccccc21", "note": "(stereo not given)", "Percent Effect": 104.1}
{"molecule": "CCc1nonc1NC(=O)C(C)Oc1ccccc1F", "note": "(stereo not given)", "Percent Effect": -3.063}
{"molecule": "Cc1ccc(N2CCc3ncc(CNc4ccccn4)n3CC2)nn1", "Percent Effect": 114.5}
{"molecule": "OCC1CCN(c2ccc(NCc3ccsc3)nc2)CC1", "Percent Effect": -9.25}
{"molecule": "Cc1cccnc1[C@H](C)Nc1nc(-c2cccnc2)nc2c1CNC2", "Percent Effect": -9.004}
{"molecule": "Cc1ccc(C(=O)N2CCSCC2)cc1NC(=O)Cn1cncn1", "Percent Effect": -1.948}
{"molecule": "CSC(C)(C)CNC(=O)NCC[S+]([O-])c1ccccc1F", "note": "(stereo not given)", "Percent Effect": 3.709}
{"molecule": "c1ccc(CCCn2ccnc2-c2cn(C3CCNCC3)nn2)nc1", "Percent Effect": 103.3}
{"molecule": "Cc1n[nH]c(=O)c2c(NC(=O)CN3CCOC(C)C3)oc(C)c12", "note": "(stereo not given)", "Percent Effect": 0.9329}
{"molecule": "CCOc1ccc(Br)cc1-c1cc(N)[nH]n1.Cl", "Percent Effect": 161.1}
{"molecule": "O=C(c1cc(C2CC2)on1)N1C[C@H]2CC[C@](O)(c3ccccc3F)[C@H]2C1", "Percent Effect": 127.6}
{"molecule": "CN(C)CCCN1CC2(CCN(C3CCCOC3)CC2)OC1=O", "note": "(stereo not given)", "Percent Effect": -5.756}
{"molecule": "CN1CC(C(=O)Nc2ccc(OCC(F)(F)C(F)F)nc2)CC1=O", "note": "(stereo not given)", "Percent Effect": 108}
{"molecule": "CN1CCN(C2CCN(CCOc3cccc(F)c3)CC2)C1=O", "Percent Effect": 93.98}
